For assay [1], the target named is Sphingosine kinase 1 (Homo sapiens) (UniProt Q9NYA1). Conditions: at 1 µM.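 Further: mean SPHK1 inhibition value reported from the GSK PKIS kinase panel screen.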
Assay [2] addresses T1, Sphingosine kinase 2 (Homo sapiens) (UniProt Q9NRA0).
T1 sequence (whole entry): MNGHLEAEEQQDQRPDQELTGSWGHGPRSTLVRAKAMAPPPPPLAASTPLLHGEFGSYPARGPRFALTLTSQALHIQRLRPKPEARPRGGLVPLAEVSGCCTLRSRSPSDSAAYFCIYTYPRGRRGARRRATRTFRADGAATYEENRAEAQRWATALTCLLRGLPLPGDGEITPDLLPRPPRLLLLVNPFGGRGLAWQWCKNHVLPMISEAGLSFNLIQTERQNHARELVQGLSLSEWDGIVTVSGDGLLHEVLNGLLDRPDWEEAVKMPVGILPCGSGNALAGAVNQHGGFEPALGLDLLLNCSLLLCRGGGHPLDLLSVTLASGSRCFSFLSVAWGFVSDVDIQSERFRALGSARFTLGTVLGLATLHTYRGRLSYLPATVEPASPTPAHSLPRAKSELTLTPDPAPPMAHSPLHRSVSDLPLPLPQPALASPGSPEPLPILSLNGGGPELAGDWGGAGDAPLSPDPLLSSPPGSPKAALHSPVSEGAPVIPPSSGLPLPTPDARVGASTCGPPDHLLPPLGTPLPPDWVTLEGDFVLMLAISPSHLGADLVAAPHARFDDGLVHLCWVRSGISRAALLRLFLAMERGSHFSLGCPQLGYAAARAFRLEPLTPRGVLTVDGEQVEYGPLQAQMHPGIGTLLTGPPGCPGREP
Conditions: at 0.1 µM.

In assay [3] the target is T1, Sphingosine kinase 2 (Homo sapiens). Conditions: at 1 µM.
The target of assay [4] is Casein kinase II subunit alpha (Homo sapiens) (UniProt P68400). Conditions: at 0.1 µM.
Casein kinase II subunit alpha (Homo sapiens), sequence (P68400 whole entry, looked up): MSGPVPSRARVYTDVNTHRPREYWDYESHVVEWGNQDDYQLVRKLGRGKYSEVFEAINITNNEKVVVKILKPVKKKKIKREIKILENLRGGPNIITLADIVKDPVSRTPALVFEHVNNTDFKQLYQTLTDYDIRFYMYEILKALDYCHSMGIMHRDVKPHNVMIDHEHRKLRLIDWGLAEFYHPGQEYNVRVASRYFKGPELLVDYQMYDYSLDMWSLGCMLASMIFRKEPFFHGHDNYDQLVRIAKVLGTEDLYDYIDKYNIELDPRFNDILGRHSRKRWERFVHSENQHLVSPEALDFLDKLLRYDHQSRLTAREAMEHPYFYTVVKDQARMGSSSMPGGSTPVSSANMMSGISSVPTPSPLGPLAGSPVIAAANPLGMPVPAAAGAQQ
The target is the same in assay [5]. Particulars: at 1 µM.
In assay [6] the target is T2, Inhibitor of nuclear factor kappa-B kinase subunit alpha (Homo sapiens) (UniProt O15111).
T2 sequence (whole entry): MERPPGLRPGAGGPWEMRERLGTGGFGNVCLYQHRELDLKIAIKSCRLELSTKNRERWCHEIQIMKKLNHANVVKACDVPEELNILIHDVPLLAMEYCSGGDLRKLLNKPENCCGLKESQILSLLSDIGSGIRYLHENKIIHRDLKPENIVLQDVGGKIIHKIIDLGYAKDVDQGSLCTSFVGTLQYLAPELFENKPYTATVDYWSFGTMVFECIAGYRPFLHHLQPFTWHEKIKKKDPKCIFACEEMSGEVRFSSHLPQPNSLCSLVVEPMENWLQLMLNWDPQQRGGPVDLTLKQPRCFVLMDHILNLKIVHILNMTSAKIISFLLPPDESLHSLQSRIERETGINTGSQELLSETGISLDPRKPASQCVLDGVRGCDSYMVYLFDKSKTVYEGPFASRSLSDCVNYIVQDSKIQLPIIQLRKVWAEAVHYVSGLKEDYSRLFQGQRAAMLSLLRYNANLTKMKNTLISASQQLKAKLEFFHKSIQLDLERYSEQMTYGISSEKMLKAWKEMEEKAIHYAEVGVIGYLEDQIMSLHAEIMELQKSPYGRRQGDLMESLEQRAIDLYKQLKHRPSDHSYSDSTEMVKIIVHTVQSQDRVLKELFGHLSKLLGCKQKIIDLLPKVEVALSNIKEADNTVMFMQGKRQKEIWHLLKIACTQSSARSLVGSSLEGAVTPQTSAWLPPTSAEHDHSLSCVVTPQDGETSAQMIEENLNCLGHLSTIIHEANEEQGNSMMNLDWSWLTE
Conditions: at 0.1 µM.

Assay [7] concerns the target T2, Inhibitor of nuclear factor kappa-B kinase subunit alpha (Homo sapiens). Conditions: at 1 µM.
The target in assay [8] is T3, Inhibitor of nuclear factor kappa-B kinase subunit beta (Homo sapiens) (UniProt O14920).
T3 sequence (whole entry): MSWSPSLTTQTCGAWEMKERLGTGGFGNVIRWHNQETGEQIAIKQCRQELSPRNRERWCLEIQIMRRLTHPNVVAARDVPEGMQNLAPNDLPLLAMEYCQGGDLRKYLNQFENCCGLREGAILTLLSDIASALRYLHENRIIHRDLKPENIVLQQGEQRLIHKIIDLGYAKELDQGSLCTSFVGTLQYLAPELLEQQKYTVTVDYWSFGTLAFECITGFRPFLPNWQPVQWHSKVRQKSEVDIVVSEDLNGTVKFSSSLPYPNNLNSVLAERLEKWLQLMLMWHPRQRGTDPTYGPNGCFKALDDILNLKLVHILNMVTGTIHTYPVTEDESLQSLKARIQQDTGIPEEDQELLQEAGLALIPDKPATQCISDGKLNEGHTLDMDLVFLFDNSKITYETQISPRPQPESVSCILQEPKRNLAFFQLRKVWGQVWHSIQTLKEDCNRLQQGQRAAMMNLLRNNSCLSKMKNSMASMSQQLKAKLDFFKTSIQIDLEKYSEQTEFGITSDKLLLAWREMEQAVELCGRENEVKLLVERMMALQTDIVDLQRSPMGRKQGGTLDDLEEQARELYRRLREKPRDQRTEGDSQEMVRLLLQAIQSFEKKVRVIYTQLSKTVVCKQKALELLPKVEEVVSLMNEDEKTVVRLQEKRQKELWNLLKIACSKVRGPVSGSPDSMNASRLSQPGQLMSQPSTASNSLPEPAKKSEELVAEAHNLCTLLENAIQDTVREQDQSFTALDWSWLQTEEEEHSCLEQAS
Conditions: at 0.1 µM.

Assay [9] concerns the target T3, Inhibitor of nuclear factor kappa-B kinase subunit beta (Homo sapiens). Particulars: at 1 µM.
For assay [10], the target named is T4, Inhibitor of nuclear factor kappa-B kinase subunit epsilon (Homo sapiens) (UniProt Q14164).
T4 sequence (whole entry): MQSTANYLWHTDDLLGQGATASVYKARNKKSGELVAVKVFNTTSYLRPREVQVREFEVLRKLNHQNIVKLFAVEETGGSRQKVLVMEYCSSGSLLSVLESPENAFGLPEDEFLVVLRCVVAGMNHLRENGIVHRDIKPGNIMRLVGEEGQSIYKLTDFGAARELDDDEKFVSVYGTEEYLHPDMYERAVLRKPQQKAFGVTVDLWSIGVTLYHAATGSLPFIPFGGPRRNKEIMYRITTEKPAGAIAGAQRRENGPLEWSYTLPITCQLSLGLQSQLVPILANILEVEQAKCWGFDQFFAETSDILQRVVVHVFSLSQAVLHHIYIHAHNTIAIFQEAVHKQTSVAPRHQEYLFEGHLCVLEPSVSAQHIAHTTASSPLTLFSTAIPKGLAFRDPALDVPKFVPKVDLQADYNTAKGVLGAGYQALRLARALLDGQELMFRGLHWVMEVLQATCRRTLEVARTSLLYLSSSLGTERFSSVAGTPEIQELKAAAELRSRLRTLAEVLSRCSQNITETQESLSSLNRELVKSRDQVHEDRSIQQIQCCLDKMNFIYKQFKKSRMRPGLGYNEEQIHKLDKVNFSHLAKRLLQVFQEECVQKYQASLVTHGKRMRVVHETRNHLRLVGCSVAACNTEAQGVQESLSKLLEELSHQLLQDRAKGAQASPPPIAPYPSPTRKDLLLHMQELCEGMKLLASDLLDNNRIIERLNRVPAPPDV
Conditions: at 0.1 µM.

In assay [11] the target is T4, Inhibitor of nuclear factor kappa-B kinase subunit epsilon (Homo sapiens). Particulars: at 1 µM.
The target of assay [12] is T5, Serine/threonine-protein kinase Nek1 (Homo sapiens) (UniProt Q96PY6).
T5 sequence (whole entry): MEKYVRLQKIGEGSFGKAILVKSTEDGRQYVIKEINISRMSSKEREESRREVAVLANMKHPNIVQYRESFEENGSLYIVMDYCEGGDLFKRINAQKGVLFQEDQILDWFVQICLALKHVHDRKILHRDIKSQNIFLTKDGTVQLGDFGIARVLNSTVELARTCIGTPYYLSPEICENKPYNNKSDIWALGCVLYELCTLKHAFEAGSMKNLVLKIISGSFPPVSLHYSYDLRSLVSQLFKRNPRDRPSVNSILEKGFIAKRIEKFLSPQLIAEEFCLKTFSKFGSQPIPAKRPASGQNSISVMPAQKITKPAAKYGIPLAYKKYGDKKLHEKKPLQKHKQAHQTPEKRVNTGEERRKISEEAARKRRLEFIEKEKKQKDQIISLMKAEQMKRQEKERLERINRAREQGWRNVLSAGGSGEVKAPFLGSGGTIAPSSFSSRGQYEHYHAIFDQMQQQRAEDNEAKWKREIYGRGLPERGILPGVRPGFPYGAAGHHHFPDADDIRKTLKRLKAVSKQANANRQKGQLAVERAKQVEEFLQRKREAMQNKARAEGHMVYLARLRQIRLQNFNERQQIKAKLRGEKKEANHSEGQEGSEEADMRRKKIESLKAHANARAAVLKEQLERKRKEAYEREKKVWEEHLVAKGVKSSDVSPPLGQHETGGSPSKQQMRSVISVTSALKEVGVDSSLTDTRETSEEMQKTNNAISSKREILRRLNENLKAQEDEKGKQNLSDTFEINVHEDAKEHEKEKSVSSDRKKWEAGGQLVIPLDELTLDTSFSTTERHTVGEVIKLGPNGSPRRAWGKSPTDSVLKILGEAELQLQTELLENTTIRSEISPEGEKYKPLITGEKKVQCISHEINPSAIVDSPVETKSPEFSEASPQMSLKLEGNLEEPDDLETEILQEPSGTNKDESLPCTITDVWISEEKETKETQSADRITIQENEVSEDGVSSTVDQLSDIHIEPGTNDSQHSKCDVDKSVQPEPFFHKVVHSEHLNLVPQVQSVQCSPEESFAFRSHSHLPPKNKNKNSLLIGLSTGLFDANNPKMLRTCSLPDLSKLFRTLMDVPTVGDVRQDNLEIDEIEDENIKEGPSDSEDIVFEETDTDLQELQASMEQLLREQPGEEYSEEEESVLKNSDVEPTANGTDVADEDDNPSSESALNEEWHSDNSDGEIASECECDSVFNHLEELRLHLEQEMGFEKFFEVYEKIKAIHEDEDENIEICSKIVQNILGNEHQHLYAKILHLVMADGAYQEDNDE
Particulars: at 0.1 µM.

Assay [13] has as its target T5, Serine/threonine-protein kinase Nek1 (Homo sapiens). Conditions: at 1 µM.
The target in assay [14] is T6, Serine/threonine-protein kinase Nek2 (Homo sapiens) (UniProt P51955).
T6 sequence (whole entry): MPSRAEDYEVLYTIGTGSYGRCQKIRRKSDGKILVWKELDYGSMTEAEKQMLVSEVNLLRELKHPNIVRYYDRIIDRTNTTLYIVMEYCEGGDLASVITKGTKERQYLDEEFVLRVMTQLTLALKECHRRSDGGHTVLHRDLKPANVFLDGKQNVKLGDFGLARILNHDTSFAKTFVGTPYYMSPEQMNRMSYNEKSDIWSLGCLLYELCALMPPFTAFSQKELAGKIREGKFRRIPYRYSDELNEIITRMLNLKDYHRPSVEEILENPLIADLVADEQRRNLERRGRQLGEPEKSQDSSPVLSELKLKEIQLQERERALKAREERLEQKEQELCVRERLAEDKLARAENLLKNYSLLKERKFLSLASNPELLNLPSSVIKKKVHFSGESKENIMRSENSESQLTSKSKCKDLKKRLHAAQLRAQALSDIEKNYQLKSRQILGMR
Particulars: at 0.1 µM.

Assay [15] has as its target T6, Serine/threonine-protein kinase Nek2 (Homo sapiens). Particulars: at 1 µM.
Assay [16] addresses Serine/threonine-protein kinase Nek6 (Homo sapiens) (UniProt Q9HC98). Particulars: at 0.1 µM.
For assay [17] the target is unchanged. Conditions: at 1 µM.
Assay [18] addresses Serine/threonine-protein kinase Nek7 (Homo sapiens) (UniProt Q8TDX7). Conditions: at 0.1 µM.
Assay [19] shares this target. Particulars: at 1 µM.
The target of assay [20] is T7, Serine/threonine-protein kinase Nek9 (Homo sapiens) (UniProt Q8TD19).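 Further: reported value is the mean percent inhibition of NEK9.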
T7 sequence (whole entry): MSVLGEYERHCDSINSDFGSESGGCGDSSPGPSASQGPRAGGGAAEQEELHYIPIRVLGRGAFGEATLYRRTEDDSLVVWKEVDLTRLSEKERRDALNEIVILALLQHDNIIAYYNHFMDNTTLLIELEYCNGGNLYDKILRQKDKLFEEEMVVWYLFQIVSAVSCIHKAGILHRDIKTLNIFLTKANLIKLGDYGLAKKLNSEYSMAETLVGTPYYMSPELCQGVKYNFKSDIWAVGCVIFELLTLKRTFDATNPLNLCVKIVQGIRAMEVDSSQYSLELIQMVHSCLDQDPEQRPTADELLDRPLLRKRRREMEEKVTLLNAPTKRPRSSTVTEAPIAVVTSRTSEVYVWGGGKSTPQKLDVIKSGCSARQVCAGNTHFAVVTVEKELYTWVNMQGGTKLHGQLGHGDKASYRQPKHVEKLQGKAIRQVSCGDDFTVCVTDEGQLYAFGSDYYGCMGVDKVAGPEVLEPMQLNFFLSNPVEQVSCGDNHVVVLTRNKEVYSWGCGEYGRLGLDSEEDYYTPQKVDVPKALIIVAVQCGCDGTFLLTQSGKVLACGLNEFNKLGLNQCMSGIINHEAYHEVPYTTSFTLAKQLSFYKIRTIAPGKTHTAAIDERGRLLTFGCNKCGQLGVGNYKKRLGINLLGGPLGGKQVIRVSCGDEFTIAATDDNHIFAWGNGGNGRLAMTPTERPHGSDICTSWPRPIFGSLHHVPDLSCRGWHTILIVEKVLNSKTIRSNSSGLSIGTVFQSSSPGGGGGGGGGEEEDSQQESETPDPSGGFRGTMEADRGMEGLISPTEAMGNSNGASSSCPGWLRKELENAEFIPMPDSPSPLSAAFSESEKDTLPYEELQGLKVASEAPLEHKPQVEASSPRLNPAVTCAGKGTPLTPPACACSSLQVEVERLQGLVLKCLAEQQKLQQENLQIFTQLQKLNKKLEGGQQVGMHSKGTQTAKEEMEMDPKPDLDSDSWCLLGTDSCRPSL
Conditions: at 0.1 µM.

Serine/threonine-protein kinase Nek6 (Homo sapiens), sequence (Q9HC98 whole entry): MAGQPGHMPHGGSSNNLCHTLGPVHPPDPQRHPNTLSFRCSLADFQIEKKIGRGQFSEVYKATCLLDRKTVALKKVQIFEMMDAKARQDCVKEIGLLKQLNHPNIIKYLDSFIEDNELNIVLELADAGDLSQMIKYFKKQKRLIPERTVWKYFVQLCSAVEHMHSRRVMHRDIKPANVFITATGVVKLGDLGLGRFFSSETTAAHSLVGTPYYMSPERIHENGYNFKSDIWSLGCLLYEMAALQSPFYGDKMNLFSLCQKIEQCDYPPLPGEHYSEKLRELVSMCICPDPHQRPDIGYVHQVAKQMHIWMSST
Serine/threonine-protein kinase Nek7 (Homo sapiens), sequence (Q8TDX7 whole entry, looked up): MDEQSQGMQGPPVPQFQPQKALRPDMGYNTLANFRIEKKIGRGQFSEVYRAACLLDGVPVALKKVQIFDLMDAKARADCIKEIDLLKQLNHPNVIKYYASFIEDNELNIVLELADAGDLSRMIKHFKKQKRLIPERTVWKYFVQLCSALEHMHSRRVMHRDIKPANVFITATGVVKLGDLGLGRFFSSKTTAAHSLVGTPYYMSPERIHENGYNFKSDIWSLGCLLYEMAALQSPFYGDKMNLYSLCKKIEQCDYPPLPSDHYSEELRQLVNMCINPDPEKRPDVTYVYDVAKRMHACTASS
Sphingosine kinase 1 (Homo sapiens), sequence (Q9NYA1 whole entry): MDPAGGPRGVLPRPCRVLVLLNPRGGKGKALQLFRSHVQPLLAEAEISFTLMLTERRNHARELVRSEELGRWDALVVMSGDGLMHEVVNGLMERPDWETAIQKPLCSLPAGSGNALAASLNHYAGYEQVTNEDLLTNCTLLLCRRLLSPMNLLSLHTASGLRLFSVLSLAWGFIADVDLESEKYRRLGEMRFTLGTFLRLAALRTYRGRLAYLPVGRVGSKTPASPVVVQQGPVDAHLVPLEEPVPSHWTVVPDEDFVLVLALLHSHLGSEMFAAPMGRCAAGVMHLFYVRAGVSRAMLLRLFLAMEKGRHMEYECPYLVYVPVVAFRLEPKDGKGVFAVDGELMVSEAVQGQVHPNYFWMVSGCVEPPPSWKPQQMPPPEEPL

As a reminder, the inhibition is the relative decrease from the control value, in per cent. In the case of `CN1CCC(n2cnc(-c3ccc(F)cc3)c2-c2ccnc(Nc3ccccc3)n2)CC1`, the inhibition is -6.88% in assay [1]; -0.42% in [2]; 0.78% in assay [3]; 3.62% in [4]; 8.56% in assay [5]; 6.78% in assay [6]. In addition, the inhibition in assay [7] was 1.62%; in assay [8], 2.83%; in assay [9], 3.93%; in assay [10], 3.59%; in assay [11], 6.75%; in assay [12] it was 1.95%. Besides, the inhibition in assay [13] stood at 2.29%; in [14] it was 2.54%; in [15], 3.52%; in assay [16], 4.42%; in assay [17], 3.58%; in assay [18], 2.94%. Further, the inhibition in assay [19] is 2.65%; in assay [20], 5.58%.

Values taken from ChEMBL document CHEMBL1961873, “Compounds: GSK PKIS; Assays: Nanosyn kinase panel” (2012).
